Screens (PubChem)
This is a sample that favours compounds with a hit; in the whole collection about 2.8% have one here.
B2AR ag – agonists of human beta-2 adrenergic receptor inducing internalization; P07550; Am2.2-beta2AR cells, FAP receptor internalization, flow cytometry; response, % (no concentration beside the values); actives 0.43% (n = 340,000); AID 504454;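 active means response above a set limit, near 3 SD of response in nonfluorescent compounds, cut at about 42% in these data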
Target sequence (P07550 whole entry, looked up): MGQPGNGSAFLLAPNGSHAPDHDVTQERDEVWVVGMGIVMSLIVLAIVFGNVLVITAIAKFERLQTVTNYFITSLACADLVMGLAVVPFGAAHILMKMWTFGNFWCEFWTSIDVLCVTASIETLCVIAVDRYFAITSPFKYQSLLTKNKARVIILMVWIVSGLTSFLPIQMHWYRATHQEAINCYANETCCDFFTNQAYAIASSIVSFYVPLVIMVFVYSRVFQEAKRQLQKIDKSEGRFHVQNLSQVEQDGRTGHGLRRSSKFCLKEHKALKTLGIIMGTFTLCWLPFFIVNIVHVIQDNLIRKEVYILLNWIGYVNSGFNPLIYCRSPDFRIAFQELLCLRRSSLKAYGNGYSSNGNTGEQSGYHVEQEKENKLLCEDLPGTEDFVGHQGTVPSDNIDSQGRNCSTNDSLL
KKLEB cytotox – reduces viability of KKLEB cystic fibrosis airway cells; KKLEB CF airway cells viability, ATPlite luminescence, overnight; stronger effect = lower value; cells stimulated with P. aeruginosa culture filtrate; actives 0.36% (n = 360,000); activity change (cytotoxicity), % at 5 µM;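 active means corrected activity change at or below -50% at 5 µM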
TRPM1 prom inh – inhibitors of MITF-driven TRPM1 promoter in melanoma cells; SK-MEL-5 TRPM1 promoter luciferase, 24 h; inhibition, % at 12.5 µM; actives 0.83% (n = 330,000); AID 488899;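 active means mean inhibition across replicates of 60% or more, whatever share of single replicates reaches that level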
HIF-2a block – inhibitors of HIF-2a; actives 0.72% (n = 360,000); inhibition, % at 18.8 µM; 786-0 RCC cells HIF-2a reporter, luciferase luminescence, overnight; AID 624352;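 active means inhibition of the luminescence signal of 40% or more relative to plate controls, in a single-dose primary screen at 18.75 µM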
CF NFkB inh – blocks PAF-induced NF-kB reporter in cystic fibrosis cells; inhibition, % at 5 µM; actives 0.86% (n = 360,000); AID 588850; KKLEB NF-kB-GFP reporter, GFP fluorescence overnight;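 active means at least 50% inhibition at 5 µM, scaled per plate between neutral and stimulator controls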;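 further: PAF is a Pseudomonas aeruginosa culture filtrate used as stimulus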
Peg3 promoter – inhibitors of Peg3 promoter. actives 1.7% (n = 360,000). HeLa PEG-Prom luciferase reporter, luminescence, overnight. AID 588405. inhibition, % at 20 µM;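 active means inhibition of at least 50% at 20 µM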
Large screens that a line does not name were inactive.

N#CC(C#N)=NNc1ccc([N+](=O)[O-])cc1	CF NFkB inh 57
Cc1ccc(N=N/C(=C\O)C(=O)c2ccc(Cl)cc2)cc1	KKLEB cytotox -57, CF NFkB inh 76, Peg3 promoter 75
O=[N+]([O-])c1cc(Cl)c2cccnc2c1O	none
CCOC(=O)c1cccc(C(=O)Nc2nc3ccc(OC)cc3s2)n1	KKLEB cytotox -55
CCOc1ccc(C(=O)Nc2cc(C)ccn2)cc1	KKLEB cytotox -57
NC(CCc1ccccc1)c1csc(NC(=O)NCCc2ccccc2)n1 (stereo unspecified)	Peg3 promoter 93 (no result: B2AR ag, TRPM1 prom inh)
CC1(C)CC(=O)C(C(C2=C(O)CC(C)(C)CC2=O)c2cccs2)C(=O)C1 (stereo unspecified)	B2AR ag 68.2
N#CCSc1nc2cc(C(=O)N3CCC(C(N)=O)CC3)ccc2c2nc3ccccc3n12	CF NFkB inh 68
O=C(/C=C\c1ccc(-c2ccccc2)o1)c1ccccc1	Peg3 promoter 80
CC(C)(C)NC(=O)C(c1ccccc1)n1c(-c2ccc(-c3ccccc3)cc2)nc2ccccc21 (stereo unspecified)	none (no result: B2AR ag, KKLEB cytotox, TRPM1 prom inh, CF NFkB inh, Peg3 promoter)
CC(C)CNC(=O)c1[nH]c(C(F)(F)F)nc1-c1ccccc1	none (no result: B2AR ag, TRPM1 prom inh)
CC(=O)c1cccc(NC(=O)c2cccc3c(-c4cccc(C(N)=O)c4)coc23)c1	Peg3 promoter 98 (no result: B2AR ag, TRPM1 prom inh)
CCCS(=O)(=O)NC(=O)C1(C)CCCN(C(=O)c2ccc(F)c(Cl)c2)C1 (stereo unspecified)	none (no result: B2AR ag, TRPM1 prom inh)
CCCc1nc2ccc(C)cn2c1Cc1ccc(OC)cc1C	none (no result: B2AR ag, TRPM1 prom inh)
O=[N+]([O-])c1cc(Cl)c(O)c2ncccc12	Peg3 promoter 56.6
O=[N+]([O-])c1cc(CN2CCN(c3ccccc3)CC2)c(O)c2ncccc12	B2AR ag 43.7, TRPM1 prom inh 75.3, Peg3 promoter 58.7
CCN1CCN(c2ccc(S(=O)(=O)N3CCCCC3)cc2NC(=O)c2ccc([N+](=O)[O-])s2)CC1	TRPM1 prom inh 84.9, Peg3 promoter 63.9
Cc1ccccc1S(=O)(=O)NC(=O)C1(C)CCN1C(=O)C1CCCCC1 (stereo unspecified)	none (no result: B2AR ag, TRPM1 prom inh)
O=C(/C=C/c1ccccc1[N+](=O)[O-])c1ccc(F)cc1	Peg3 promoter 106.8
CC1=CC(C)(C)N(S(=O)(=O)c2ccc(C)cc2)c2cc(C)ccc21	CF NFkB inh 51
CNc1ccc(/C=C/C(=O)c2cccc3ccccc23)cc1[N+](=O)[O-]	Peg3 promoter 67
Cc1ccc(-c2nnn(CC(=O)Nc3ccccc3N3CCOCC3)n2)cc1	none
CCc1nc2ccc(C(=O)Nc3cccc(OC)c3)cn2c1N(C)Cc1ccc(OC)cc1	none (no result: B2AR ag, TRPM1 prom inh)
Cc1oc(-c2ccc(Cl)cc2)nc1CN1CCC(C(=O)N2CCc3ccccc3C2)CC1	Peg3 promoter 79.4
COc1ccc(NC(=O)N(C)C[C@H]2Oc3ncc(Br)cc3C(=O)N([C@H](C)CO)C[C@@H]2C)cc1	none (no result: B2AR ag, TRPM1 prom inh)
COc1ccc(C2c3c(ncn(CCN4CCOCC4)c3=N)Oc3ccc4ccccc4c32)cc1OC (stereo unspecified)	Peg3 promoter 78
CCCCCc1ccc(OCCOCCn2c[n+](C)c3ccccc32)c(CCCCC)c1	TRPM1 prom inh 76.8, Peg3 promoter 104.7
Cc1ccnc(NC(=O)c2cc3ccccc3o2)c1	Peg3 promoter 51
CCOc1cc2[nH]c(=O)n(CCc3ccc(OC)c(OC)c3)c(=O)c2cc1OCC	none
O=C(COC(=O)c1ccc2ncsc2c1)Nc1ccccc1Br	none
CN(CC(=O)Nc1cccc(F)c1)C(=O)c1cc(-c2cccs2)nn1-c1ccccc1	Peg3 promoter 56
O=C1ON=C(c2ccccc2)/C1=C/c1ccc(-c2ccccc2[N+](=O)[O-])o1	B2AR ag 95.8, TRPM1 prom inh 67.1, HIF-2a block 97.7, Peg3 promoter 102.7
CN(C)CCNc1cccc2sc3ccc(O)cc3c(=O)c12	HIF-2a block 42.6, Peg3 promoter 99.1 (no result: B2AR ag, TRPM1 prom inh)
O=C(NN1CCOCC1)c1cc(-c2cccs2)nc2ccccc12	none
O=C(NCCN1CCN(c2ccccc2)CC1)c1cccn2c(=O)c3ccccc3nc12	none
CC(C)(C)c1csc(NC(=O)c2ccc(Cl)s2)n1	none
Cc1ccc(-c2nc3ccccc3[nH]2)cc1NC(=O)c1ccco1	none
Cc1cc2c(cc1C)N(Cc1ccc(Cl)cc1)C1=NCCCN12	Peg3 promoter 57.0
COc1ccc(C(C(=O)NC2CCCC2)N(Cc2ccco2)C(=O)c2snc(C(N)=O)c2N)cc1OC (stereo unspecified)	none
Cc1cc(C(=O)N2CCC2(C)C(=O)Nc2ccc3[nH]ncc3c2)nn1C (stereo unspecified)	none (no result: B2AR ag, TRPM1 prom inh)
C[C@@H]1CN([C@@H](C)CO)C(=O)CCCn2cc(nn2)CO[C@H]1CN(C)C(=O)c1ccc2ccn(C)c2c1	none (no result: B2AR ag, TRPM1 prom inh)
C=C1C(=O)O[C@H]2[C@H]1[C@@H](O)CC(=C)[C@@H]1CC(=O)[C@@H](C)[C@H]21	CF NFkB inh 85.3
COc1ccc(NC(=O)CSc2nc3ccccc3c(=O)n2CCCN2CCC(C)CC2)c(OC)c1	Peg3 promoter 69
Cc1ccc(CN2C3=NCCCN3c3ccccc32)cc1	none
CN1Cc2c(N3CCOCC3)nc3sc(C#N)c(N)c3c2CC1(C)C	none
CS(=O)(=O)Nc1cccc(NC(=O)c2cccc3c(-c4cccc(C(N)=O)c4)coc23)c1	none (no result: B2AR ag, TRPM1 prom inh)
COc1cc(CNC(C)c2ccccc2)cc(Br)c1OCc1ccc(F)cc1 (stereo unspecified)	Peg3 promoter 58.8
Cc1ccc(OCc2ccc(C(=O)Nc3ccc(C(N)=O)cc3)o2)c([N+](=O)[O-])c1	none
COc1ccccc1CN(Cc1nc2ccccc2c(=O)[nH]1)S(=O)(=O)c1ccc2ccccc2c1	Peg3 promoter 58.4
CCOC(=O)C1=CCN(S(=O)(=O)c2ccccc2C(=O)OC)C1c1ccc(Cl)cc1 (stereo unspecified)	none (no result: B2AR ag, TRPM1 prom inh)
COc1ccc(S(=O)(=O)NC(=O)C2(C)CCN2C(=O)CC2CC2)cc1 (stereo unspecified)	none (no result: B2AR ag, TRPM1 prom inh)
CC(=O)Oc1ccccc1Cn1c(C)c(C(=O)NCc2cccc([N+](=O)[O-])c2)sc1=O	none (no result: B2AR ag, TRPM1 prom inh)
Cc1ccc(S(=O)(=O)CCC(=O)OCC(=O)Nc2cccc(S(=O)(=O)N3CCCCC3)c2)cc1	none (no result: B2AR ag, TRPM1 prom inh)
CCN1CCN(c2ccc(S(=O)(=O)N3CCOCC3)cc2NC(=O)/C=C/c2ccc(OC)c(OC)c2)CC1	none
CCOc1cc2[nH]c(=S)n(Cc3ccc(C(=O)NCCCN4CCOCC4)cc3)c(=O)c2cc1OCC	none
Cc1ccc(S(=O)(=O)NC(=O)C2(C)CCN2C(=O)CC2CCCCC2)nc1 (stereo unspecified)	none (no result: B2AR ag, TRPM1 prom inh)
N=C1/C(=C\c2ccc(-c3ccc(C(=O)O)cc3)o2)C(=O)N=C2SC=C(c3ccccc3)N12	CF NFkB inh 72.0
COc1ccc(C(=O)Oc2c(C)occc2=O)cc1OC	none
